Drawing on PubChem BioAssay AID1962 (The Scripps Research Institute Molecular Screening Center, 2009), this text covers inhibition for 39 compounds.

Broadly, the inhibition is the change of the read-out against control, counted positive when it falls.

Among all 300,000 compounds or so, about 2,500 (0.83%) were called active. Many of the other results were omitted from the sample, so actives are more common in it than they were. A number with no mark means an inactive call.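 Rule for the calls: active = inhibition above the mean of all tested compounds plus 3 SD, set per screening campaign (cut at about 24% in these data); inactive = the rest.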

For this experiment, the system named is tRNA 2'-phosphotransferase TPT1 (Candida albicans SC5314). Briefly: Candida albicans TPT1 enzyme inhibitors, primary screen, biochemical, fluorescence polarization (AID 1962).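 Note: plate controls were DMSO alone for no effect and ferristatin control at 100 nM for full effect.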 The note with it: recombinant caTPT1, FP RNA substrate dephosphorylation; at 5 µM; stronger effect = higher value. On the technique in general: Polarisation of emitted light reports the rotation of a fluorescent probe.
On to `Oc1ccc(N=Cc2c(O)ccc3ccccc23)cc1`, for which the inhibition is 78.9% (active).

As for `CCOc1ccc2nc(/N=C/c3nc(-c4ccccc4)oc3O)sc2c1`, the inhibition was 46.7% (active).

As for `C/C(=C/C(=O)N1CCN(C)CC1)C(=O)O`, the inhibition is 3.89%.

As to `Cc1nn2c(=O)cc(COC(=O)c3ccc(NC(=O)C(C)(C)C)cc3)nc2s1`, the inhibition was -2.53%.

For `CN(C)c1ccnc2sc(C(=O)c3ccccc3)c(N)c12`, the inhibition was 2.61%.

Take `O=C(NCc1ccccc1)C(=O)NCC1OCCN1S(=O)(=O)c1ccc(Br)cc1` (centres undefined): the inhibition is -2.5%.

In the case of `COc1ccc(/C=C(\C#N)C(=O)ONC2=NCCCCC2)cc1`, the inhibition was 0.43%.

As for `CN1CCN(Cc2nc3cc(NC(=O)COc4ccc([N+](=O)[O-])cc4)ccc3n2C)CC1`, the inhibition was -2.77%.

Regarding `CCCOc1ccc(Cc2c(O)nc(SC)[nH]c2=O)cc1C`, the inhibition was 1.03%.

Take `CCCCn1c(=O)c(C(C)=O)c(O)c2ccccc21`: the inhibition is 3.63%.

In the case of `COc1ccc(C2=NN(C(=O)c3ccccc3C(=O)O)C(c3ccccc3O)C2)cc1` (centres undefined), the inhibition is 35.3% (active).

With `COc1ccc(C2=NN(C(C)=O)C(c3ccccc3)C2)cc1` (centres undefined), the inhibition is -4.9%.

Regarding `O=C(Cc1c[nH]c2ccccc12)OCCOC(=O)Cc1c[nH]c2ccccc12`, the inhibition was 0.4%.

`Cc1c(C)c2ccc(OCC(=O)N3CCC(C(=O)O)CC3)c(C)c2oc1=O`: the inhibition was -2.74%.

With `O=[N+]([O-])c1ccc(N/N=C/c2ccccc2)cc1`, the inhibition is 28.2% (active).

As to `COc1ccc(-n2c(C)cc(C(=O)CN3C(=O)NC4(CCc5ccccc54)C3=O)c2C)cc1` (centres undefined), the inhibition is -8.74%.

`Cc1ccn2c(c1)nc(=O)c1cc(S(=O)(=O)N3CCC(C)CC3)ccc12`: the inhibition was 0.45%.

`NC1=C([N+](=O)[O-])C(c2ccccc2)C2=C(CCCC2=O)O1` (centres undefined): the inhibition is 2.19%.

As to `Cc1cc(Br)ccc1SCC(=O)OCC(=O)NCc1ccc2c(c1)OCO2`, the inhibition was -0.18%.

Regarding `O=C1c2ccccc2NC(c2ccc(-c3cccc(Cl)c3)o2)N1O` (centres undefined), the inhibition is 2.03%.

Take `Cc1ccc(N=C2NC(=O)/C(=C/C=C/c3ccco3)S2)cc1C`: the inhibition is 25.4% (active).

Consider `O=C1NCCn2nc3ccccc3c21`, for which the inhibition is -3.31%.

With `O=C(Nc1cc(-c2ccccc2)nn1-c1ccccc1F)c1ccc([N+](=O)[O-])cc1`, the inhibition is 1.59%.

For the compound `CCOC(=O)c1c(NC(=S)Nc2ccccc2)sc2c1CCN(C)C2`, the inhibition is 53.5% (active).

Turning to `NS(=O)(=O)c1ccc(NC(=S)NNC(=O)c2cccs2)cc1`, the inhibition was -0.11%.

Regarding `COc1ccc(C(=O)N/N=c2\oc3ccccc3cc2C(N)=O)cc1`, the inhibition is 4.71%.

As for `O=C(NNC(=S)NC1CC2CCC1C2)c1ccc(Cl)cc1` (centres undefined), the inhibition is -4.71%.

Take `CC1=NN(c2ccccc2)C(=O)C1C(=O)c1ccc([N+](=O)[O-])cc1` (centres undefined): the inhibition is 0.3%.

`O=C1NC(=O)C2C1C(c1ccc([N+](=O)[O-])cc1)=NN2Cc1ccccc1` (centres undefined): the inhibition was 32.4% (active).

Take `CCOC(=O)c1c(CC(C)C)csc1/N=C/C1=C(O)CCCC1=O`: the inhibition is 98.3% (active).

Turning to `COc1ccccc1C1SCCN1C(=O)c1ccc([N+](=O)[O-])cc1` (centres undefined), the inhibition was 1.69%.

As for `CCc1nn(CCCC(=O)NC(C)c2ccccc2)c(=O)c2cc3occc3n12` (centres undefined), the inhibition is -2.3%.

Regarding `CCCCN(CC)C(=O)C1CCCN(S(=O)(=O)c2cccc3nsnc23)C1` (centres undefined), the inhibition is -2.13%.

Turning to `Cc1ccc(N2CCN(C(=O)c3cccs3)CC2)c(C)c1`, the inhibition was -2.58%.

On to `CCOc1ccc(NC(=O)c2ccc(NC(=O)C3CCCO3)cc2)cc1` (centres undefined), for which the inhibition is 1.62%.

For the compound `CCN(CC)c1ccc(/C=N/NC(=O)c2cnccn2)c(O)c1`, the inhibition was 1.75%.

As for `O=C(CNC(=O)c1ccc(F)cc1)c1ccccc1`, the inhibition is 5.07%.

For the compound `CCCCNc1ccc(C(=O)Nc2cccc(C)n2)cc1[N+](=O)[O-]`, the inhibition was 3.18%.

On to `Cc1ccc(CNC(=O)c2cc(-c3ccccc3C)n(CC3CC(c4cccc([N+](=O)[O-])c4)=NO3)n2)cc1` (centres undefined), for which the inhibition is -1.39%.
